Screen size: about 5,500 compounds; about 2,000 (36%) were called active. Not shown: some 18% with an inconclusive outcome. Cut-off read from the data, not from the text of the source: active = normalized growth mostly below about 0.91 (no sharp cut-off); inconclusive = no clear call, values can overlap the other calls; inactive = mostly above about 0.92. This is one part of the list.
Test: chemical genetic growth profiling, strain panel (AID 1159580);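 note: tested at 20 µM; growth read once vehicle control cultures reached saturation at 30 °C; 1 = growth at the plate median or of vehicle wells; lower values mean less growth of the strain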
Details: growth OD

Measured: normalized growth

CC(C)=CCc1c(O)cc(C)oc1=O
inactive: S. cerevisiae deletion strains, locus YBR021W, strain FUR4, active compounds read low 1.01 | S. cerevisiae deletion strains, locus YBR229C, strain ROT2, active compounds read low 0.99 | S. cerevisiae deletion strains, locus YCL029C, strain bik1, active compounds read low 0.97 | S. cerevisiae deletion strains, locus YDL035C, strain GPR1, active compounds read low 1.11 | S. cerevisiae deletion strains, locus YDL074C, strain BRE1, active compounds read low 1.12 | S. cerevisiae deletion strains, locus YDL101C, strain DUN1, active compounds read low 0.998 | S. cerevisiae deletion strains, locus YDL185W, strain tfp1, active compounds read low 0.961 | S. cerevisiae deletion strains, locus YDL192W, strain arf1, active compounds read low 1.01 | S. cerevisiae deletion strains, locus YDR101C, strain arx1, active compounds read low 1.01 | S. cerevisiae deletion strains, locus YDR150W, strain NUM1, active compounds read low 1.01 | S. cerevisiae deletion strains, locus YDR162C, strain NBP2, active compounds read low 1.03 | S. cerevisiae deletion strains, locus YDR318W, strain mcm21, active compounds read low 0.986 | S. cerevisiae deletion strains, locus YDR388W, active compounds read low 0.994 | S. cerevisiae deletion strains, locus YDR502C, strain sam2, active compounds read low 0.995 | S. cerevisiae deletion strains, locus YEL061C, strain CIN8, active compounds read low 1.03 | S. cerevisiae deletion strains, locus YER110C, active compounds read low 0.982 | S. cerevisiae deletion strains, locus YER155C, strain BEM2, active compounds read low 0.963 | S. cerevisiae deletion strains, locus YER167W, strain BCK2, active compounds read low 0.991 | S. cerevisiae deletion strains, locus YGL078C, strain dbp3, active compounds read low 0.981 | S. cerevisiae deletion strains, locus YGL086W, strain mad1, active compounds read low 1.01 | S. cerevisiae deletion strains, locus YGL248W, strain PDE1, active compounds read low 1.03 | S. cerevisiae deletion strains, locus YGR135W, strain pre9, active compounds read low 1 | S. cerevisiae deletion strains, locus YGR252W, strain gcn5, active compounds read low 1.03 | S. cerevisiae deletion strains, locus YHR079C, strain IRE1 (second series), active compounds read low 0.962 | S. cerevisiae deletion strains, locus YHR094C, strain hxt1, active compounds read low 0.978 | S. cerevisiae deletion strains, locus YHR129C, strain ARP1, active compounds read low 1.02 | S. cerevisiae deletion strains, locus YHR200W, strain rpn10, active compounds read low 0.975 | S. cerevisiae deletion strains, locus YIL066C, strain RNR3, active compounds read low 1 | S. cerevisiae deletion strains, locus YIL073C, strain SPO22, active compounds read low 1.08 | S. cerevisiae deletion strains, locus YIL125W, strain kgd1, active compounds read low 0.981 | S. cerevisiae deletion strains, locus YIR030C, strain dcg1, active compounds read low 0.991 | S. cerevisiae deletion strains, locus YJL095W, strain BCK1, active compounds read low 1.04 | S. cerevisiae deletion strains, locus YJL134W, strain LCB3, active compounds read low 0.988 | S. cerevisiae deletion strains, locus YJL168C, strain set2, active compounds read low 0.967 | S. cerevisiae deletion strains, locus YJL187C, strain SWE1 (second series), active compounds read low 1 | S. cerevisiae deletion strains, locus YJR043C, strain POL32, active compounds read low 1.08 | S. cerevisiae deletion strains, locus YKL009W, strain mrt4, active compounds read low 1.01 | S. cerevisiae deletion strains, locus YKL068W, active compounds read low 0.98 | S. cerevisiae deletion strains, locus YKL085W, strain MDH1 (second series), active compounds read low 0.972 | S. cerevisiae deletion strains, locus YKL085W, strain MDH1, active compounds read low 0.972 | S. cerevisiae deletion strains, locus YKL190W, strain CNB1, active compounds read low 1.02 | S. cerevisiae deletion strains, locus YKR001C, strain vps1, active compounds read low 1.03 | S. cerevisiae deletion strains, locus YLR039C, strain RIC1, active compounds read low 1.21 | S. cerevisiae deletion strains, locus YLR058C, strain SHM2, active compounds read low 1.01 | S. cerevisiae deletion strains, locus YLR102C, strain apc9, active compounds read low 0.953 | S. cerevisiae deletion strains, locus YLR262C, strain YPT6, active compounds read low 1.19 | S. cerevisiae deletion strains, locus YLR268W, strain sec22, active compounds read low 0.999 | S. cerevisiae deletion strains, locus YLR330W, strain CHS5, active compounds read low 1.01 | S. cerevisiae deletion strains, locus YLR371W, strain rom2, active compounds read low 0.983 | S. cerevisiae deletion strains, locus YLR418C, strain cdc73, active compounds read low 0.987 | S. cerevisiae deletion strains, locus YML016C, strain PPZ1, active compounds read low 0.982 | S. cerevisiae deletion strains, locus YML032C, strain rad52, active compounds read low 0.994 | S. cerevisiae deletion strains, locus YML124C, strain tub3, active compounds read low 0.973 | S. cerevisiae deletion strains, locus YMR078C, strain ctf18, active compounds read low 0.98 | S. cerevisiae deletion strains, locus YMR223W, strain ubp8, active compounds read low 0.99 | S. cerevisiae deletion strains, locus YMR307W, strain GAS1, active compounds read low 1.13 | S. cerevisiae deletion strains, locus YNL067W, strain RPL9B, active compounds read low 1.02 | S. cerevisiae deletion strains, locus YNL128W, strain TEP1, active compounds read low 1.01 | S. cerevisiae deletion strains, locus YNL233W, strain BNI4, active compounds read low 1.05 | S. cerevisiae deletion strains, locus YNL250W, strain rad50, active compounds read low 0.94 | S. cerevisiae deletion strains, locus YNL271C, strain bni1, active compounds read low 0.986 | S. cerevisiae deletion strains, locus YNL298W, strain CLA4, active compounds read low 0.981 | S. cerevisiae deletion strains, locus YNL307C, strain MCK1, active compounds read low 1 | S. cerevisiae deletion strains, locus YNL322C, strain KRE1, active compounds read low 0.995 | S. cerevisiae deletion strains, locus YNR052C, strain pop2, active compounds read low 0.99 | S. cerevisiae deletion strains, locus YOL006C, strain TOP1, active compounds read low 1.26 | S. cerevisiae deletion strains, locus YOL012C, strain htz1 0.881 | S. cerevisiae deletion strains, locus YOL147C, strain pex11, active compounds read low 0.973 | S. cerevisiae deletion strains, locus YOR061W, strain CKA2, active compounds read low 0.991 | S. cerevisiae deletion strains, locus YOR069W, strain VPS5, active compounds read low 0.989 | S. cerevisiae deletion strains, locus YOR136W, strain idh2, active compounds read low 0.972 | S. cerevisiae deletion strains, locus YOR144C, strain elg1, active compounds read low 0.964 | S. cerevisiae deletion strains, locus YOR184W, strain ser1, active compounds read low 1.07 | S. cerevisiae deletion strains, locus YOR316C, strain cot1, active compounds read low 0.971 | S. cerevisiae deletion strains, locus YPL055C, strain LGE1, active compounds read low 1.1 | S. cerevisiae deletion strains, locus YPL241C, strain CIN2, active compounds read low 0.997 | S. cerevisiae deletion strains, locus YPR119W, strain clb2, active compounds read low 0.963 | S. cerevisiae deletion strains, locus YPR141C, strain kar3, active compounds read low 0.954 | S. cerevisiae deletion strains, locus YPR163C, strain tif3, active compounds read low 0.995 | S. cerevisiae deletion strains, locus YPR167C, strain met16, active compounds read low 0.995 | S. cerevisiae deletion strains, strain wtn01, active compounds read low 1.01 | S. cerevisiae strains, strain wild type, active compounds read low 1.04
